Hit rate of the full screen: of about 420,000 compounds, about 64,000 (15%) were called active. Inconclusive results (about 27%) are left out. The list is a sample of the results. Unmarked numbers belong to inactive results. Calls follow the shape of the dose curve; as a rule, active = well fitted inhibition curve with a large enough effect; inconclusive = small, poorly fitted or top-dose-only effect; inactive = flat fitted curve, though single readings scatter.
Experiment: qHTS for Inhibitors of human tyrosyl-DNA phosphodiesterase 1 (TDP1): qHTS in cells in absence of CPT; also: nearly all actives have a fitted effect of over 55% in size
Conditions: DT40 Tdp1-/- hTDP1 cells, no CPT, ATP luminescence, 48 h; activity change, negative = growth inhibition: at 46.2 µM (top of the series)
How it was run: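 Growth of hTDP1-complemented DT40 Tdp1-knockout cells is measured by ATP luminescence after at least 48 hr compound exposure at 37 °C, with DMSO substituting for the 20 nM CPT used in the parallel screen.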
% is scaled to controls: 0 for no effect and ±100 for the full control effect; potency is read from the fitted curve at half-maximal effect.

Structure (SMILES) | Potency | activity change, negative = growth inhibition [%]
CN(C)C(=S)N=c1ssc(=S)n1Cc1ccco1 | 1.64 µM (active) | –
CCOC(=O)c1c(C)nn(-c2ncccc2NC(=O)CCC(=O)O)c1C | – | -16.1
CCC1(C2CCN(C(=O)c3cccc(F)c3F)CC2)NC(=O)N(CCc2scnc2C)C1=O (stereo not drawn) | – | -4.82
N/C(=N\OC(=O)CCc1ccccc1)c1cccnc1 | – | 1.89
Fc1ccc(-c2ccc(-c3nn4c(-c5ccco5)nnc4s3)o2)cc1 | – | -28.6
O=[N+]([O-])c1ccc2[nH]c3c(c2c1)CCCC3O (stereo not drawn) | – | -21.5
CC1c2nc3ccccc3n2C(CC(=O)NCCCN2CCOCC2)C(=O)N1Cc1ccccc1 (stereo not drawn) | – | -13.8
O=[N+]([O-])c1cc([N+](=O)[O-])c(Oc2cc(F)cc(F)c2F)cc1NN1CCCCC1 | – | -23.3
O=C(NCC(c1ccco1)N1CCc2ccccc21)c1cccc(F)c1 (stereo not drawn) | 11.6 µM (active) | –
CCCn1nc(Oc2nc(NC(C)C)nc(N(C)C)n2)ccc1=O | – | 8.56
CCCOc1ccccc1C1CC(=O)Nc2cc3c(cc21)OCO3 (stereo not drawn) | 1.84 µM (active) | –
CC(C)C[C@H](NC(=O)Nc1cccc(C(F)(F)F)c1)C(=O)O | – | 5.13
COC(=O)[C@H](Cc1ccccc1)NC(=O)Nc1ccc(OC)cc1 | – | -9.61
COc1cccc(N2C(=O)C3CCCN3C2c2ccc(F)cc2)c1 (stereo not drawn) | – | -16.8
O=C(COc1ccccc1Cl)Nn1cnnc1 | – | 0.711
O=C(NCCOCc1ccc(Cl)cc1)c1ncn[nH]1 | – | -12.1
Cc1ccc(CN2C(=O)CCC2C(=O)NCCCN2CCCCC2C)cc1 (stereo not drawn) | – | -0.806
O=C(NNC(=O)c1ccc(-c2ccccc2)cc1)Nc1ccccc1 | – | -14.5
COc1ccc(N2CCN(S(=O)(=O)c3ccc4c(c3)N(C(C)=O)CCO4)CC2)cc1 | – | -8.63
O=C(Nc1nc2ccc(S(=O)(=O)N3CCCC3)cc2s1)C1CCCO1 (stereo not drawn) | – | -18.9
CC1CSc2nnc(CCc3ccccc3)n21 (stereo not drawn) | – | -11.6
COC(=O)c1c(C)[nH]c(C(=O)NCCc2ccc(S(N)(=O)=O)cc2)c1C | – | 2.2
O=C(/C=C/c1ccc(Cl)cc1Cl)c1cccnc1 | 14.6 µM (active) | –
CCCc1cc(=O)n2[nH]c(NCc3ccc(CC)cc3)nc2n1 | – | -4.36
Cn1c(=O)cc(SCC(=O)N2CCCC2)c2cc(Cl)ccc21 | – | -14.8

Structure (SMILES) | Potency | activity change, negative = growth inhibition [%]
O=C(c1ccccc1)c1ccc(OC(=O)N2CCCC2)cc1 | – | -25
CC1CCCCN1S(=O)(=O)c1ccc(C(=O)Nc2nnc(-c3cccs3)o2)cc1 (stereo not drawn) | 5.8 µM (active) | –
CC(=O)NC1(c2ccc(F)cc2)CCN(C(=O)c2c(F)cccc2F)CC1 | – | -1.26
CCOC(=O)CSc1nnc(NC(=O)C2CC(=O)N(c3ccc(F)cc3)C2)s1 (stereo not drawn) | – | -11.9
CNc1ccc([N+](=O)[O-])cc1C(=O)O | – | 10.7
N=C1c2ccccc2-c2ccccc21 | – | -6.61
CCc1cccc2c(=O)c(C(=O)NCCCOC)c[nH]c12 | – | -8.95
O=C(C1=C(O)C(=O)N(c2ncccn2)C1c1cccs1)c1ccco1 (stereo not drawn) | – | -0.816
O=C(COC(=O)c1cncc(Br)c1)Nc1ccc(S(=O)(=O)N2CCOCC2)cc1 | – | -12.7
NC(=O)Nc1ccc(C(=O)OCC(=O)NC2CCCc3ccccc32)cc1 (stereo not drawn) | – | -9.68
COCCCNC(=O)/C=C/c1ccc(OCc2c(F)cccc2Cl)cc1 | – | 2.03
NC(=O)Cc1nc2scc(-c3ccc(Cl)cc3)c2c(=O)[nH]1 | – | -7.87
CCCCOc1ccc(C(=O)NCC(=O)OCC(=O)c2c(N)n(C)c(=O)n(C)c2=O)cc1 | – | -16.3
O=C(Nc1ccc2c(c1)CCC2)c1ccc(Br)s1 | – | -21.1
OCCCC1CCCCN1Cc1nc(Cc2ccccc2Cl)no1 (stereo not drawn) | – | 10.4
CC(=O)Nc1ccc(S(=O)(=O)Nc2nccc(/C=C/c3ccccc3F)n2)cc1 | – | 1.13
Cc1nc2nc(C)c(CCC(=O)N3CCN(c4ccccc4)CC3)c(C)n2n1 | – | 2.82
COCc1[nH]nc2c1C(C1C=CCCC1)C(C#N)=C(N)O2 (stereo not drawn) | 20.6 µM (active) | –
O=C(CC(=O)c1cccnc1)c1ccccc1 | 20.6 µM (active) | –
CSc1nc(-c2ccc(F)cc2)nc2c1Cc1c(CO)cnc(C)c1O2 | – | -1.83
O=C(NCc1ccco1)/C(=C/c1ccco1)NC(=O)c1ccccc1 | – | -12.2
CCOCCN(C=O)c1cccc(OC)c1 | – | -14.8
CCOC(=O)C1CCN(CC(=O)Nc2ccc(OC)c(S(=O)(=O)N3CCCCC3)c2)CC1 | – | -21.2
CNC(=O)C(=O)N/N=C/c1ccccn1 | – | -13.2
COc1ccc(C(C(=O)NCc2ccccc2)n2c(=O)c(-c3ccccc3)nc3ccccc32)cc1 (stereo not drawn) | 16.4 µM (active) | –

Structure (SMILES) | Potency | activity change, negative = growth inhibition [%]
CC(C)Cn1c(N)c(C(=O)NCc2cccs2)c2nc3ccccc3nc21 | 20.6 µM (active) | –
COc1ccc(/C=N/n2nnnc2N)cc1OC | – | -7.02
O=C(COC(=O)c1ccccc1SCC(=O)NC1CCCCC1)NC1CCCCC1 | – | -14.5
COc1ccc(N(CC(=O)N/N=C/c2cccc3c2OCCO3)S(=O)(=O)c2ccc(NC(C)=O)cc2)cc1 | – | -22.6
Cc1ccc2nc(SCC(=O)N3CCN(c4ccccc4)CC3)nc(=O)n2c1 | – | -22.6
COC(=O)c1ccccc1NC(=O)CN(Cc1ccc(Cl)cc1)S(C)(=O)=O | – | -8.64
Cc1[nH][nH]c(=O)c1N=Nc1ccccc1 | – | -5.5
Cc1cccc(C)c1-n1nnnc1C1(C)CCC(=O)N1CCOc1ccccc1 (stereo not drawn) | – | -25.8
Cc1ccc(C)c(NC(=O)COC(=O)c2nn(C)c(=O)c3ccccc23)c1 | – | 8.08
CCNc1nc(-c2cc3ccccc3o2)cs1 | – | -28.7
CC(C)CNS(=O)(=O)c1ccc(C(=O)Nc2ccc3c(c2)OCO3)cc1 | – | -21.9
CCOc1ccccc1-n1c(SCC(=O)NCc2ccco2)nnc1-c1ccncc1 | – | -17.9
CO[C@H]1[C@H](NC(=O)C(C)C)c2ccccc2C12CCN(Cc1cnc(N(C)C)s1)CC2 | – | 0.79
O=C(O)C1=C(C(=O)O)C2CCC1C2 | – | 7.41
COc1ccccc1CNC(=O)COn1nnc2ccc(S(=O)(=O)N3CCOCC3)cc21 | – | -30
COc1cc(C(=O)Nc2cc(C(F)(F)F)ccc2-n2cncn2)cc(OC)c1OC | – | -28.2
Cc1nc(N2CCN(c3ccccn3)CC2)c2c(C)c(C(=O)Nc3ccc(F)cc3)sc2n1 | 20.6 µM (active) | –
Cc1cc(C)cc(Oc2c(C(F)(F)F)oc3cc(OCC(=O)O)ccc3c2=O)c1 | – | -19
CSc1nc2sc3c(c2c(=O)[nH]1)CCc1ccccc1-3 | – | -1.5
CCOCCn1c(-c2ccccc2)nc2ccccc21 | 18.4 µM (active) | –
CCCc1nnc(NC(=O)CN2C(=O)c3ccccc3S2(=O)=O)s1 | – | 3.89
CC(=O)Nc1ccc(S(=O)(=O)N2CCC(N(C)CCC(C)C)CC2)cc1 | – | -14.4
Cc1ccc(NC(=S)N(Cc2ccco2)C(C)c2cccs2)cc1 (stereo not drawn) | – | 12.8
O=C(Nc1nnc(-c2ccccc2)o1)c1cccc(S(=O)(=O)N2CCOCC2)c1 | 16.4 µM (active) | –
O=C1Cc2cc(S(=O)(=O)Nc3ccc(OC(F)(F)F)cc3)cc3c2N1CCC3 | 18.4 µM (active) | –

Structure (SMILES) | Potency | activity change, negative = growth inhibition [%]
COc1cc(/C=C(/NC(=O)c2ccc(Cl)cc2Cl)C(=O)O)cc(OC)c1OC | – | -3.62
COc1ccc(C(=O)n2nc(-c3ccc(C)cc3)nc2N)cc1OC | 10.3 µM (active) | –
Cc1ccc(CNCc2ccc3c(c2)OCO3)c(C)c1 | – | -5.58
CC(=O)N1CCC2(CCCN(Cc3ccc(C#N)cc3)C2)CC1 | – | 0.656
CSc1ncccc1C(=O)NCc1ccccc1Cl | – | 6.16
CCCN(Cc1cc2cccc(C)c2[nH]c1=O)S(C)(=O)=O | – | 9.52
Cc1ccc(-n2cc(CN(C)Cc3nccn3C)c(-c3cccc(C)c3)n2)cc1 | 23.1 µM (active) | –
COc1ccccc1CNC(=O)c1ccc(N(C)S(=O)(=O)c2ccc(C)cc2)cc1 | – | -10.4
O=C(CSc1nnc(-c2cccs2)n1-c1ccccc1)NCc1ccco1 | – | -11.9
Nc1nc(Sc2ncccc2[N+](=O)[O-])n[nH]1 | – | -8.98
Cc1ccc(C)c(S(=O)(=O)N2CCN(C(=O)Nc3ccccc3)CC2)c1 | – | -0.749
O=C(NC1CCCCC1)C(c1cc2ccccc2o1)n1c(=O)c(-c2ccco2)nc2ccccc21 (stereo not drawn) | 16.4 µM (active) | –
Cc1ccc(S(=O)(=O)N[C@@H](Cc2ccccc2)C(=O)N2CCC(C(=O)N[C@H](C(=O)O)C(C)O)CC2)cc1 (stereo partly drawn) | – | 10.3
COc1cc(/C=N/NC(=O)c2cc(-c3ccccc3C)nc3ccccc23)cc(OC)c1O | 6.51 µM (active) | –
COC(=O)CCSc1nccn1Cc1ccccc1 | – | 3.41
O=C(C1=C[C@H](c2ccc(C(F)(F)F)cc2)C[C@H](OCc2ccc(CO)cc2)O1)N1CCN(Cc2ccccc2)CC1 | 13 µM (active) | –
CNC(=S)N/N=C/c1cn(Cc2ccc(C)cc2)c2ccccc12 | 18.4 µM (active) | –
N/C(=N\OC(=O)Nc1ccccc1)c1ccno1 | – | -3.56
Cc1ccc(CN2CCNC(=O)C2CC(=O)NCc2csc(C(C)C)n2)cc1 (stereo not drawn) | – | -4.7
COC(=O)c1ccc(CN(c2ccccc2OC)S(=O)(=O)c2cccs2)o1 | 23.1 µM (active) | –
COC(=O)c1cc(C(=O)NC(C)C2CC3CCC2C3)cc([N+](=O)[O-])c1 (stereo not drawn) | 20.6 µM (active) | –
CCc1ccccc1NC(=O)NCCN1CCCCC1 | – | 1.53
COc1ccc(/C=C/C(=O)c2cc(Br)ccc(=O)c2O)cc1 | 20.6 µM (active) | –
